Reference: PubChem BioAssay (NCATS)
Where “and” joins values, the source holds several entries; their conditions need not be identical. Identical values can stand only once. Results filed as inconclusive are left out. Values without a mark were called inactive. Calls of active or inactive are those of the source. Calls follow the shape of the dose curve; as a rule, active = well fitted cell-killing curve with a large enough effect; inconclusive = small, poorly fitted or top-dose-only effect; inactive = flat fitted curve, though single readings scatter.

Test: Cell Viability - LYMP2-019 (AID 973); also: nearly all actives have a fitted effect of over 55% in size;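 as to activity change, negative = cytotoxicity: 0% = DMSO alone and full effect = 92 µM tetraoctylammonium bromide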
Conditions: LYMP2-019 lymphoblastoid cell line viability; series mostly up to 92.2 µM; activity change, negative = cytotoxicity: at the top concentration
Excerpt: NIH Chemical Genomics Center [NCGC]
NIH Molecular Libraries Screening Centers Network [MLSCN]
National Institutes of Environmental Health Sciences [NIEHS]
National Toxicology Program [NTP]
We have developed a 1536-well cell-based assay for quantitative high throughput screening (qHTS) against a number of cell lines to determine in vitro cytotoxicity of small molecules. This particular assay uses a human lymphoblastoid cell line (LYMP2-019) purchased from Coriell Institute for Medical Research.
NCGC Assay Protocol Summary:
The CellTiter-Glo luminescent cell viability assay (Promega) is a homogeneous method to measure the number of viable cells in culture. The end point readout of this assay is based on quantitation of intracellular ATP, an indicator of metabolic activity, using the luciferase reaction. Luciferase catalyzes the oxidation of beetle Luciferin to oxyluciferin and light in the presence of ATP. The luminescent signal is proportional to amount of ATP present.
Using the CellTiter-Glo luminescent cell viability assay, the amount of cellular ATP was measured in the lymphoblastoid cell line with complete culture medium following compound treatment for 24 hours. The assay was performed in opaque white Kalypsys 1536-well plates. In the screen, tetraoctylammonium bromide was used as positive control. Library compounds were measured for their ability to cause acute toxicity in the cell line, as reflected by a decrease in intracellular ATP levels, in a concentration-dependent manner. […] AC50 values were determined from concentration-response data modeled with the standard Hill equation.
qHTS protocol for CellTiter Glo lymphoblastoid cellular assay
[Step] [Parameter] [Value] [Description]
1. Reagent; 5 uL; 2500 lymphoblastoid cells/well
2. Time; 5 hr; 37 C incubation
4. Controls; 23 nL; Tetraoctylammonium bromide 6.4pM to 92 uM
5. Time; 24 hr; 37 C incubation
6. Reagent; 5 uL; CellTiter Glo reagent
7. Time; 30 min; Room Temperature
8. Detection; Luminescence; Viewlux plate reader
Keywords: cell viability, cytotoxicity, lymphoblastoid cell line, luminescence, NTPHTS, NTPHTS_NCGC, NIEHS, DSSTox, MLSMR, MLSCN, NIH Roadmap, qHTS, NCGC
Potency is read from the fitted curve at half-maximal effect.

Row | SMILES | activity change, negative = cytotoxicity | Potency
1 | O=CC=O | -9.12% | –
2 | CCCCCCCCOC(=O)c1ccccc1C(=O)OCCCCCCCC | -3.04% | –
3 | O=C/C=C/c1ccccc1 | – | inactive
4 | CC(C)CCON=O | -11.8% | –
5 | C[C@H]1CC[C@@H]2[C@@H](C)[C@H]3[C@H](C[C@H]4[C@@H]5CC=C6CC(O[C@@H]7O[C@H](CO)[C@H](O)[C@H](O[C@@H]8O[C@H](CO)[C@@H](O)[C@H](O)[C@H]8O)[C@H]7O[C@H]7O[C@@H](C)[C@H](O)[C@@H](O)[C@H]7O)CC[C@]6(C)[C@H]5CC[C@]34C)N2C1 (stereo not given in full) | – | 39.8 µM (active)
6 | CCCCCl | -1.51% | –
7 | COC1=CC(=O)O[C@@H](/C=C/c2ccccc2)C1 | -4.64% | –
8 | CC(C)(C)c1cc(O)ccc1O | – | 50.1 µM (active)
9 | O=Cc1ccco1 | -4.15% | –
10 | ClC=C(Cl)Cl | 1.25% | –
11 | O=C1C=CC(=O)C=C1 | – | 50.1 µM (active)
12 | [O]=[Cd] | -14% | –
13 | ClCC1CO1 (stereo not given) | -21.1% | –
14 | O=[N+]([O-])c1ccccc1 | -7.1% | –
15 | [O]=[Cr](=[O])([OH])[O][Cr](=[O])(=[O])[OH] | – | 12.6 µM (active) and 10 µM (active)
16 | O=C(O)C(Cl)(Cl)Cl | – | inactive
17 | Clc1ccccc1Cl | -10.5% | –
18 | ClC(Cl)(Cl)Cl | – | inactive
19 | S=C=S | -0.301% | –
20 | CCOC(=O)c1ccccc1C(=O)OCC | – | inactive
21 | O=C1CCO1 | -9.49% | –
22 | C=CCN=C=S | -1.46% | –
23 | CC(C)Nc1ccc(Nc2ccccc2)cc1 | – | 25.1 µM (active)
24 | O=[N+]([O-])c1ccc(F)c([N+](=O)[O-])c1 | -29.7% | –
25 | [Cl-].[Cl-].[Hg+2] | – | 10 µM (active)
26 | O=C1C2CC=CCC2C(=O)N1SC(Cl)(Cl)Cl (stereo not given) | – | 3.98 µM (active) and 5.01 µM (active)
27 | C[C@H]1CCC[C@H](O)CCCCCc2cc(O)cc(O)c2C(=O)O1 | -11.1% | –
28 | NNC(N)=O | -8.28% | –
29 | COc1ccc2c(c1OC)C(=O)OC2C1c2cc3c(cc2CCN1C)OCO3 (stereo not given) | -7.03% | –
30 | Oc1cc(Cl)c(Cl)cc1Cl | -11.9% | –
